# DT40 TDP1 CPT – qHTS for Inhibitors of human tyrosyl-DNA phosphodiesterase 1 (TDP1): qHTS in cells in presence of CPT | chicken DT40 Tdp1-/-;hTDP1 cells + 20 nM CPT, ATP luminescence, 48 h | Potency, µM (titrated, usually from 46.2 µM), usual class: inhibitors | 420,000 tested, 12% active | AID 686979, 2013; further: nearly all actives have a fitted effect of over 55% in size
#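 Chicken DT40 Tdp1-/- cells complemented with human TDP1, 400 cells/well, exposed to compounds plus 20 nM camptothecin for at least 48 h at 37 C; viability read as ATP content by CellTiter-Glo luminescence.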
# TDP1 block – qHTS Assay for Inhibitors of Tyrosyl-DNA Phosphodiesterase (TDP1); recombinant TDP1, AlphaScreen DNA substrate cleavage; Potency, µM (top dose mostly 130 µM), usual class: inhibitors; AID 485290, 2010; 350,000 tested, 0.28% active; Tyrosyl-DNA phosphodiesterase 1 (Homo sapiens), Q9NUW8; further: nearly all actives have a fitted effect of over 40% in size
# Target sequence (Q9NUW8 whole entry, looked up): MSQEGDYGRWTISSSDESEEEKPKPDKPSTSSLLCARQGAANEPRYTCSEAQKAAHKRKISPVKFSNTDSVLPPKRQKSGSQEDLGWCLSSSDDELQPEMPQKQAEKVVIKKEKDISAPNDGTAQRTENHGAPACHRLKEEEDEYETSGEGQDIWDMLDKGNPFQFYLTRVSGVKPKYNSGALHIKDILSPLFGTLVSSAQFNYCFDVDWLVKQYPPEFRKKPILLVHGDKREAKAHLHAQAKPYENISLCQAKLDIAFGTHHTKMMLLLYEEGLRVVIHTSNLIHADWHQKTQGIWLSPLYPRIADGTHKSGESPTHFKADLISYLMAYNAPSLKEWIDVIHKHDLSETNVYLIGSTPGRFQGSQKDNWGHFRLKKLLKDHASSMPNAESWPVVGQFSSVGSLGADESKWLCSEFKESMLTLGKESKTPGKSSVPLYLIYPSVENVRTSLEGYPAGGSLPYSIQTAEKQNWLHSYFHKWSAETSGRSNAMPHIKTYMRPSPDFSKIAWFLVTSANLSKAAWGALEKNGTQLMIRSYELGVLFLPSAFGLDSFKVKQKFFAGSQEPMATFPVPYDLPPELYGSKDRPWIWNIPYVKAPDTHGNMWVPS
#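 Enzyme-compound mixtures sat 15 min at room temperature, followed by a 5 min reaction with 15 nM final substrate and 10 min with AlphaScreen beads. Recombinant human Tdp1 was used at 1 nM final.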
# DT40 TDP1 no CPT – qHTS for Inhibitors of human tyrosyl-DNA phosphodiesterase 1 (TDP1): qHTS in cells in absence of CPT; Potency, µM (titrated, usually from 46.2 µM), most hits filed as inhibitors; DT40 Tdp1-/- hTDP1 cells, no CPT, ATP luminescence, 48 h; AID 686978, 2013; 420,000 tested, 15% active; further: nearly all actives have a fitted effect of over 55% in size
#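 Cells were dispensed at 400 per well, compounds added by pin tool, plates incubated ≥48 hr at 37 °C, then CellTiter-Glo added for 30 min at room temperature before luminescence reading. Line: DT40 Tdp1-/- complemented with hTDP1; camptothecin omitted.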
# TGFb SMAD3 inh – qHTS for Inhibitors of TGF-b; HepG2 CAGA-GFP TGF-b/SMAD3 reporter, GFP fluorescence, 18 h; TGF-beta stimulated, 500 pg/mL final; Potency, µM (doses to about 46.1 µM), usual class: inhibitors; 410,000 tested, 1.2% active; AID 588855, 2011; further: nearly all actives have a fitted effect of over 65% in size
#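 Inhibition was scored as loss of TGF-beta-induced (500 pg/mL final, 18 hours, 37 degrees C) GFP in HEPG2 cells carrying a CAGA-GFP reporter, in DMEM with 1% FBS. Well GFP was summed per cell; Activity was normalised to unstimulated and stimulated DMSO wells, then concentration-response fitting.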
# IL1B secr inh – qHTS for Inhibitors of Inflammasome Signaling: IL-1-beta AlphaLISA Primary Screen. 360,000 tested, 4.7% active. activity change, % at 57.5 µM. THP-1 LPS/ATP IL-1B secretion, AlphaLISA, 16 h; hits give low values; in the data active means activity change below about -50%; inconclusive means mostly about -30% to -49%
#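 Secreted IL-1B measured by AlphaLISA bead assay after 16 h compound exposure of THP-1 cells; compounds (final up to 57.5 uM) added 1 h before LPS (250 ng/mL) and ATP (1.25 mM) stimulation; lower signal means less secretion.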
# HepG2 viability – qHTS for Inhibitors of TGF-b: Cytotox Counterscreen. 410,000 tested, 0.76% active. Potency, µM (series often up to 46.1 µM), actives largely listed as cytotoxic. HepG2 CAGA-GFP viability, ATP luminescence, 18 h
#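 CellTiter-Glo luminescence gave cytotoxicity after 18 hours at 37 degrees C. The cells were HepG2 CAGA-GFP in 1% FBS DMEM, stimulated with 500 pg/mL TGF-beta after compound addition. %Activity was normalised to no-cell wells (complete cell-killing) and DMSO (no toxicity), and curves were fitted and classified.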
# Hits are given with their value; – = inactive; ? = inconclusive; · = no result shown; [ ] = dose if it differs, or a comment. Compounds with a hit are over-represented: about 18% of the library has one in this group of screens. Unless noted, the call rests on the fitted dose curve; in most records, active means well fitted curve in the direction sought with a large enough effect; inconclusive means small, poorly fitted or top-dose-only effect, or another doubt; inactive means no such curve, though single readings can be large; an effect the other way counts as inactive or inconclusive.
SMILES,DT40 TDP1 CPT,TDP1 block,DT40 TDP1 no CPT,TGFb SMAD3 inh,IL1B secr inh,HepG2 viability
O=C(c1ccncc1)N1N=C(C2CC2)CC1(O)C(F)(F)F (stereo unspecified),3.7µM,·,5.2µM,–,–,–
COc1cccc(N2CCN(C(=O)CNC(=O)c3sc4ccccc4c3Cl)CC2)c1,?,–,?,–,–,–
CCOC(=O)c1cc(-c2ccccc2)n(CCC(=O)NC2CCCCC2)c1C,?,·,13µM,–,·,–
CCc1c(C2(O)CCCCC2)[nH]c2cc(C(F)(F)F)ccc12,?,·,13µM,?,–,14µM
CCCCCCSc1ccc(-c2nc3ccc(C)cn3c2NC2CCCCC2)cc1,16.4µM,–,18.4µM,–,–,–
Cc1ccc(CNC(=O)CN2C(=O)CC(c3ccc(C)c(C)c3)=Nc3ccccc32)cc1,?,–,?,–,·,–
CCc1ccc(/C=C2\SC(=S)N(CCC(=O)NCCCN3CCOCC3)C2=O)cc1,?,–,?,–,-88,–
COc1ccc(OC)c(NC(=O)c2ccc3c(c2)OCO3)c1,–,·,–,–,–,–
Cc1c(NC(=O)CSc2nnc(-c3ccncc3)n2C)c(=O)n(-c2ccccc2)n1C,–,·,–,–,–,–
Cc1ccoc1C(=O)N1CCCCC1C(=O)O (stereo unspecified),?,–,18.4µM,–,–,–
CCOc1ccc(CNCc2c(C(=O)O)n(Cc3ccccc3F)c3cc(OC)ccc23)cc1,18µM,–,5.8µM,?,·,–
C=CCNC(=S)N/N=C/c1ccc(C)c([N+](=O)[O-])c1,14.6µM,–,6.51µM,–,?,–
CC1(C)CC(=O)C2=C(C1)NC(Nc1nc3ccccc3o1)=NC21CCCC1,?,–,–,–,–,–
CCOc1ccc(-c2noc(CSc3nnc(Cc4ccccc4)n3-c3ccc(F)cc3)n2)cc1,?,–,?,?,·,–
COc1cccc(C(=O)N2CCC(c3nc4ccccc4s3)CC2)c1,?,–,?,?,·,–
NC(=O)c1ccccc1OCC(=O)N1CCc2ccccc2C1,?,–[0.0935 µM],13µM,–,–,–
COc1ccccc1N1CCN(S(=O)(=O)c2cccs2)CC1,–,–,–,–,–,–
CNc1snc(C)c1C(=O)OC(C)C(=O)Nc1ccc(F)cc1 (stereo unspecified),?,–,?,–,–,–
Cc1ccc(S(=O)(=O)N2CCC(=O)N([C@H](COCc3ccc(Cl)cc3Cl)Cc3ccccc3)CC2)cc1,?,·,23µM,·,–,·
O=C(Nc1ccc2nc(SCC(=O)N3CCc4ccccc43)sc2c1)c1ccc(Cl)cc1,9.2µM,–,12µM,–,·,–
CCOC(=O)N1CCc2c(sc3c2c(=O)n(Cc2ccccc2)c(=O)n3CC(=O)NCCOC)C1,–,–,–,–,–,–
COc1ccc(CCCc2nnc(SCC(=O)Nc3ccc(C)cc3)o2)cc1C,–,–,–,–,·,–
CCNC(=O)C1(C)CCCN(Cc2ccccc2-c2ccccc2)C1 (stereo unspecified),?,·,?,?,–,–
CC(=O)c1c(C(C)=O)c(C)n(-c2nc(-c3ccc(Br)cc3)c(C)s2)c1C,18µM,–,16µM,–,–,–
COc1ccc(OC)c(NC(=O)CSc2nnc(CNC(=O)c3cc(OC)c(OC)c(OC)c3)o2)c1,–,–,–,–,–,–
SMILES,DT40 TDP1 CPT,TDP1 block,DT40 TDP1 no CPT,TGFb SMAD3 inh,IL1B secr inh,HepG2 viability
CCCNC(=O)C1(C)CCN(Cc2cccc(OC(=O)c3ccccc3)c2)C1 (stereo unspecified),–,·,–,–,–,–
O=C(NN=Cc1ccccc1O)C(O)c1ccccc1 (stereo unspecified),?,·,21µM,–,–,–
O=C(NCc1cccs1)c1cc(-c2ccccc2)nc2ccccc12,23µM,–,21µM,–,–,–
COc1cccc(CN2C(=O)c3ccccc3S2(=O)=O)c1,–,–,–,–,–,–
COc1ccc(C(C[N+](=O)[O-])c2c(C)[nH]c3ccccc23)cc1OC (stereo unspecified),?,–,?,–,?,–
O=c1c2nncn2ccn1-c1ccc(F)c(F)c1,–,–,–,–,·,–
Cc1ccc(CNc2ncnc3ccc(-c4ccoc4C)cc23)o1,·,·,·,15.8µM,·,–
Cc1ccc(S(=O)(=O)N(C)CC(=O)OCC(=O)NCCc2ccc(S(N)(=O)=O)cc2)cc1,?,–,–,–,–,–
CN(Cc1ccccc1C#N)S(=O)(=O)c1cccs1,–,–,?,–,–,–
COc1ccc(NC(=O)CCNS(=O)(=O)c2ccc(Cl)c([N+](=O)[O-])c2)cc1S(N)(=O)=O,–,–[0.0935 µM],–,–,–,–
c1ccc(CN=C2NN=C(c3ccccc3)CS2)cc1,?,–,?,–,-67,–
O=C(Nc1ccc(CN2CCCCC2)cc1)c1sc2ccccc2c1Cl,13µM,–,16.4µM,–,-57.2,–
Cc1ccc(CNC(=O)CNC(=O)[C@@H]2Cc3ccccc3CN2)cc1,–,–,–,–,–,–
Cc1ccc(C(C[N+](=O)[O-])n2nc(C)cc2C)cc1 (stereo unspecified),2.06µM,–,2.59µM,–,–,–
CCOc1ccccc1CN1C(=O)c2ccccc2C1C(=O)NC1CCCCCC1 (stereo unspecified),–,–,?,–,·,–
COc1cc(NC(=S)NC(=O)c2cc(C)cc(C)c2)ccc1NC(=O)c1cccs1,?,–,?,–,–,–

# Screening data (PubChem)
